PubChem BioAssay (NCI)
About 79,000 compounds went through this panel and 15% of them were active in at least one assay; those are over-represented in the sample as a whole. Activity calls are given as the source filed them. Rule as the data show it: active = growth inhibition above about 70%; inactive = the rest.

Key:
[1] = NCI Yeast Anticancer Drug Screen. Data for the rad52 strain (AID 147);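 also: 0% = growth of vehicle-treated control cultures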; conditions: S. cerevisiae rad52 mutant growth inhibition, active compounds read high
Procedure, shortened: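 Screen used a yeast mutant impaired in DNA repair. After compound exposure, growth was measured. Values reflect inhibition compared with vehicle-treated cells.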

[2] = NCI Yeast Anticancer Drug Screen. Data for the wt1 strain (AID 149);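 also: 0% = growth of vehicle-treated wt1 cultures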; conditions: S. cerevisiae wt1 strain (SPY 50644) growth inhibition, active compounds read high
Procedure, shortened: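 Measured: growth of wt1 yeast under compound versus vehicle treatment, reported as inhibition.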

[3] = NCI Yeast Anticancer Drug Screen. Data for the rad50EPP+ strain (AID 151);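 also: 0% = growth of vehicle-treated control cultures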; conditions: S. cerevisiae rad50 mutant strain, active compounds read high
Procedure, shortened: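 Exposing the rad50EPP+ strain to each compound, growth was compared with vehicle-only cultures to give inhibition.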

[4] = NCI Yeast Anticancer Drug Screen. Data for the mgt1 strain (AID 153); conditions: S. cerevisiae mgt1 mutant growth inhibition, active compounds read high
Procedure, shortened: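 Genetically defined yeast (mgt1) treated with compound; inhibition of growth expressed against vehicle-treated controls.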

[5] = NCI Yeast Anticancer Drug Screen. Data for the rad50 strain (AID 155);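 also: 0% = growth of vehicle-only cultures of the same strain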; conditions: S. cerevisiae rad50 strain growth inhibition, active compounds read high
Procedure, shortened: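 Growth of the mutant yeast was measured after compound exposure and referenced to vehicle-treated cultures.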

[6] = NCI Yeast Anticancer Drug Screen. Data for the mec2-1 strain (AID 157); conditions: S. cerevisiae mec2-1 strain, active compounds read high
Procedure, shortened: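 Readout is yeast growth inhibition, normalised to vehicle-treated controls, in the mec2-1 strain exposed to compound.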

[7] = NCI Yeast Anticancer Drug Screen. Data for the rad14 strain (AID 159);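 also: 0% = growth of vehicle-treated control cultures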; conditions: S. cerevisiae rad14 strain growth inhibition, active compounds read high
Procedure, shortened: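 Here, inhibition of yeast growth was measured after compound exposure, using a strain with a genetic defect in DNA damage repair and vehicle-treated cultures as the reference.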

[8] = NCI Yeast Anticancer Drug Screen. Data for the sgs1 mgt1 strain (AID 161);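 also: 0% = growth of cultures given vehicle only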; conditions: S. cerevisiae sgs1 mgt1 strain, active compounds read high
Procedure, shortened: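 Compounds are added to genetically altered yeast, and growth is compared with cultures given vehicle alone to give percent inhibition.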

[9] = NCI Yeast Anticancer Drug Screen. Data for the CLN2oe strain (AID 163);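 also: 0% = growth of vehicle-only control cultures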; conditions: S. cerevisiae CLN2oe strain, active compounds read high
Procedure, shortened: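 Values reflect how much compound exposure reduced yeast growth, referenced to vehicle-exposed cells. Assay organism is a strain with a defined genetic change affecting cell-cycle control.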

[10] = NCI Yeast Anticancer Drug Screen. Data for the cln2 rad14 strain (AID 165);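 also: 0% = growth equal to vehicle treated cultures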; conditions: S. cerevisiae cln2 rad14 strain, active compounds read high
Procedure, shortened: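 Relative to vehicle controls, growth inhibition of compound-treated cln2 rad14 yeast was recorded.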

[11] = NCI Yeast Anticancer Drug Screen. Data for the bub3 strain (AID 167); conditions: S. cerevisiae bub3 mutant strain, active compounds read high
Procedure, shortened: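 Whole-cell yeast assay. The mutant strain was incubated with compounds, and growth inhibition was determined by comparison with vehicle-treated cells.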

[12] = NCI Yeast Anticancer Drug Screen. Data for the wt2 strain (AID 169);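 also: 0% = growth of vehicle-treated yeast cultures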; conditions: S. cerevisiae wt2 strain growth inhibition, active compounds read high
Procedure, shortened: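 Values express reduction in yeast growth under compound treatment, referenced to vehicle-treated cells.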

[13] = NCI Yeast Anticancer Drug Screen. Data for the mlh1 strain (AID 171);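 also: 0% = growth of vehicle-treated control cultures of the same strain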; conditions: S. cerevisiae mlh1 strain growth inhibition, active compounds read high
Procedure, shortened: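 Steps: expose the defined-mutant yeast strain to compound; expose a parallel culture to vehicle; measure growth; express compound effect as inhibition relative to the vehicle culture.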

[14] = NCI Yeast Anticancer Drug Screen. Data for the sgs1 strain (AID 173);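 also: 0% = growth of vehicle-only control cultures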; conditions: S. cerevisiae sgs1 mutant, active compounds read high
Procedure, shortened: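 Treat defined-mutant yeast with compound; measure growth; calculate inhibition relative to vehicle-treated cells.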

[15] = NCI Yeast Anticancer Drug Screen. Data for the mlh1 rad18 strain (AID 175); conditions: S. cerevisiae mlh1 rad18 strain growth inhibition, active compounds read high
Procedure, shortened: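 Test agents were incubated with a yeast strain of defined genotype (DNA damage repair defect). Inhibition of growth was derived by comparison with vehicle-exposed cultures.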

[16] = NCI Yeast Anticancer Drug Screen. Data for the rad18 strain (AID 177); conditions: S. cerevisiae rad18 mutant growth inhibition, active compounds read high
Procedure, shortened: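 A genetically defined yeast mutant impaired in DNA damage repair was treated with test compounds, then its growth was measured against cultures receiving vehicle alone.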

[17] = at 5.0 µM (retest, dose inferred, filed as 0.5)
[18] = at 50.0 µM (retest, dose inferred, filed as 5.0)

Measured: growth inhibition

CCN(CC)CCNc1ccc([N+](=O)[O-])c2nc3ccc(OC)cc3c(N)c12
active: [1]; at 33.0 µM 74% | [1]; at 100.0 µM 90% | [3]; at 100.0 µM 79% | [4]; at 100.0 µM 73% | [5]; at 33.0 µM 79% | [5]; [18] 89% | [5]; at 100.0 µM 93% | [7]; at 100.0 µM 88% | [12]; at 100.0 µM 70% | [13]; at 100.0 µM 85% | [14]; at 100.0 µM 82% | [15]; [18] 86% | [16]; at 100.0 µM 86%
inactive: [1]; at 1.2 µM -23% | [1]; at 3.7 µM -13% | [1]; at 11.0 µM 19% | [2]; at 1.2 µM -8% | [2]; at 3.7 µM -14% | [2]; at 11.0 µM -17% | [2]; at 33.0 µM -6% | [2]; at 100.0 µM 54% | [3]; at 1.2 µM 11% | [3]; at 3.7 µM 7% | [3]; at 11.0 µM 30% | [3]; at 33.0 µM 69% | [4]; at 1.2 µM -20% | [4]; at 3.7 µM -20% | [4]; at 11.0 µM -16% | [4]; at 33.0 µM 15% | [5]; at 1.2 µM -3% | [5]; at 3.7 µM -2% | [5]; [17] 13% | [5]; at 11.0 µM 35% | [5]; at 50.0 µM 48.4% | [6]; at 1.2 µM -24% | [6]; at 3.7 µM -19% | [6]; [17] -5% | [6]; at 11.0 µM -8% | [6]; at 33.0 µM 5% | [6]; [18] 21% | [6]; at 50.0 µM -26.1% | [6]; at 100.0 µM 42% | [7]; at 1.2 µM -34% | [7]; at 3.7 µM -29% | [7]; at 11.0 µM -19% | [7]; at 33.0 µM 28% | [8]; [17] -12% | [8]; [18] 48% | [8]; at 50.0 µM 58.4% | [9]; at 1.2 µM 10% | [9]; at 3.7 µM 15% | [9]; at 11.0 µM 22% | [9]; at 33.0 µM 25% | [9]; at 100.0 µM 64% | [10]; [17] 3% | [10]; [18] 33% | [10]; at 50.0 µM 6.25% | [11]; at 1.2 µM -23% | [11]; at 3.7 µM -16% | [11]; [17] -24% | [11]; at 11.0 µM -36% | [11]; at 33.0 µM -17% | [11]; [18] 18% | [11]; at 50.0 µM -0.6% | [11]; at 100.0 µM 64% | [12]; at 1.2 µM 15% | [12]; at 3.7 µM 6% | [12]; at 11.0 µM 10% | [12]; at 33.0 µM 28% | [13]; at 1.2 µM -2% | [13]; at 3.7 µM 4% | [13]; at 11.0 µM 5% | [13]; at 33.0 µM 27% | [14]; at 1.2 µM -8% | [14]; at 3.7 µM -9% | [14]; at 11.0 µM -16% | [14]; at 33.0 µM 10% | [15]; [17] -22% | [15]; at 50.0 µM 68% | [16]; at 1.2 µM 1% | [16]; at 3.7 µM 4% | [16]; at 11.0 µM 7% | [16]; at 33.0 µM 23%

[O-][n+]1c2ccc(O)cc2nc2ccc(Br)cc21
active: [1]; at 33.0 µM 83% | [1]; at 100.0 µM 85% | [3]; at 33.0 µM 75% | [3]; at 100.0 µM 77% | [4]; at 33.0 µM 85% | [4]; at 100.0 µM 87% | [5]; at 33.0 µM 87% | [5]; [18] 96% | [5]; at 50.0 µM 88.5% | [5]; at 100.0 µM 87% | [6]; [18] 81% | [6]; at 50.0 µM 78.8% | [7]; at 100.0 µM 81% | [8]; [18] 86% | [10]; [18] 88% | [11]; at 33.0 µM 78% | [11]; [18] 74% | [11]; at 50.0 µM 84% | [11]; at 100.0 µM 70% | [12]; at 100.0 µM 80% | [13]; at 33.0 µM 75% | [13]; at 100.0 µM 84% | [14]; at 33.0 µM 74% | [14]; at 100.0 µM 84% | [15]; [18] 93% | [15]; at 50.0 µM 92.2% | [16]; at 33.0 µM 90% | [16]; at 100.0 µM 90%
inactive: [1]; at 1.2 µM 1% | [1]; at 3.7 µM 16% | [1]; at 11.0 µM 42% | [2]; at 1.2 µM 1% | [2]; at 3.7 µM 14% | [2]; at 11.0 µM 22% | [2]; at 33.0 µM 45% | [2]; at 100.0 µM 67% | [3]; at 1.2 µM 6% | [3]; at 3.7 µM 20% | [3]; at 11.0 µM 55% | [4]; at 1.2 µM 4% | [4]; at 3.7 µM 21% | [4]; at 11.0 µM 46% | [5]; at 1.2 µM 2% | [5]; at 3.7 µM 18% | [5]; [17] 36% | [5]; at 11.0 µM 56% | [6]; at 1.2 µM -1% | [6]; at 3.7 µM 12% | [6]; [17] 2% | [6]; at 11.0 µM 25% | [6]; at 33.0 µM 49% | [6]; at 100.0 µM 61% | [7]; at 1.2 µM 2% | [7]; at 3.7 µM 7% | [7]; at 11.0 µM 29% | [7]; at 33.0 µM 67% | [8]; [17] 30% | [8]; at 50.0 µM 65% | [9]; at 1.2 µM 14% | [9]; at 3.7 µM 21% | [9]; at 11.0 µM 40% | [9]; at 33.0 µM 54% | [9]; at 100.0 µM 64% | [10]; [17] 16% | [10]; at 50.0 µM 49% | [11]; at 1.2 µM 5% | [11]; at 3.7 µM 16% | [11]; [17] 32% | [11]; at 11.0 µM 41% | [12]; at 1.2 µM 3% | [12]; at 3.7 µM -40% | [12]; at 11.0 µM 25% | [12]; at 33.0 µM 60% | [13]; at 1.2 µM 2% | [13]; at 3.7 µM 15% | [13]; at 11.0 µM 29% | [14]; at 1.2 µM 4% | [14]; at 3.7 µM 8% | [14]; at 11.0 µM 28% | [15]; [17] 50% | [16]; at 1.2 µM 5% | [16]; at 3.7 µM 21% | [16]; at 11.0 µM 57%
